Measured values reported in PubChem BioAssay (NCI).
The panel holds about 83,000 compounds, 20% with a hit somewhere; the sample as a whole holds those more often.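 48-hour exposure, single concentration, 96-well plates; percent growth endpoint where 0 means no net growth. Active: below 10.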 Active and inactive are the calls of the source.

Assays:
Experiment in all cases: NCI-60 one-dose screen, 48 h (100 = growth as untreated, 0 = no growth, -100 = all killed)
Conditions in all cases: 10 µM unless noted
SK-MEL-2 melanoma = system: SK-MEL-2 melanoma
EKVX NSCLC = system: EKVX NSCLC
SN12C renal = system: SN12C renal
UO-31 renal = system: UO-31 renal
TK-10 renal = system: TK-10 renal
ACHN renal = system: ACHN renal
CAKI-1 renal = system: CAKI-1 renal
CCRF-CEM leukemia = system: CCRF-CEM leukemia
MOLT-4 leukemia = system: MOLT-4 leukemia
SR leukemia = system: SR leukemia
RPMI-8226 leukemia = system: RPMI-8226 leukemia
OVCAR-8 ovarian = system: OVCAR-8 ovarian
OVCAR-5 ovarian = system: OVCAR-5 ovarian
SK-OV-3 ovarian = system: SK-OV-3 ovarian
IGROV1 ovarian = system: IGROV1 ovarian
OVCAR-3 ovarian = system: OVCAR-3 ovarian
HS 578T breast = system: HS 578T breast
NCI/ADR-RES ovarian = system: NCI/ADR-RES ovarian
OVCAR-4 ovarian = system: OVCAR-4 ovarian
A498 renal = system: A498 renal

Measured: growth

Cc1ccc(C)c(CN(C)C)c1O
inactive: SK-MEL-2 melanoma 143% | EKVX NSCLC 98.1% | SN12C renal 115% | UO-31 renal 90.1% | TK-10 renal 105% | ACHN renal 114% | CAKI-1 renal 114% | CCRF-CEM leukemia 135% | MOLT-4 leukemia 124% | SR leukemia 118% | RPMI-8226 leukemia 121% | OVCAR-8 ovarian 98.2% | OVCAR-5 ovarian 102% | SK-OV-3 ovarian 107% | IGROV1 ovarian 110% | OVCAR-3 ovarian 113% | HS 578T breast 105% | NCI/ADR-RES ovarian 99.3%

COc1ccc(C(=O)/C(=N/Nc2ccccc2)c2ccc(OC)cc2)cc1
inactive: SK-MEL-2 melanoma 96.2% | EKVX NSCLC 91.7% | SN12C renal 91.5% | UO-31 renal 71.4% | TK-10 renal 112% | ACHN renal 96.1% | CAKI-1 renal 73.9% | CCRF-CEM leukemia 94.1% | MOLT-4 leukemia 85% | OVCAR-8 ovarian 115% | OVCAR-5 ovarian 94.2% | OVCAR-4 ovarian 87.2% | SK-OV-3 ovarian 104% | IGROV1 ovarian 91.5% | OVCAR-3 ovarian 103% | HS 578T breast 102% | NCI/ADR-RES ovarian 97.5%

CC1(C)OC(=O)CC1=O
inactive: SK-MEL-2 melanoma 90.9% | EKVX NSCLC 96.8% | SN12C renal 105% | UO-31 renal 92.9% | TK-10 renal 87% | ACHN renal 101% | CAKI-1 renal 90.4% | CCRF-CEM leukemia 89.3% | SR leukemia 89% | RPMI-8226 leukemia 93.4% | OVCAR-8 ovarian 97.4% | OVCAR-5 ovarian 101% | OVCAR-4 ovarian 106% | SK-OV-3 ovarian 91.6% | IGROV1 ovarian 107% | OVCAR-3 ovarian 113% | HS 578T breast 96.6% | NCI/ADR-RES ovarian 105%

O=C(O)CCCCCNC(=O)OCc1ccccc1
inactive: SK-MEL-2 melanoma 119% | EKVX NSCLC 98.1% | SN12C renal 97% | UO-31 renal 72.9% | TK-10 renal 109% | ACHN renal 101% | A498 renal 103% | MOLT-4 leukemia 110% | SR leukemia 98% | RPMI-8226 leukemia 81.5% | OVCAR-8 ovarian 112% | OVCAR-5 ovarian 97.7% | OVCAR-4 ovarian 98.5% | SK-OV-3 ovarian 106% | IGROV1 ovarian 93.9% | OVCAR-3 ovarian 104% | NCI/ADR-RES ovarian 110%
active: CCRF-CEM leukemia 0.55%

CN1CCCN(C(c2ccccc2)c2ccc(Cl)cc2)CC1 (stereo not given)
inactive: SK-MEL-2 melanoma 117% | EKVX NSCLC 94.8% | SN12C renal 101% | UO-31 renal 76.3% | TK-10 renal 78.3% | ACHN renal 98.7% | CAKI-1 renal 77.5% | CCRF-CEM leukemia 103% | MOLT-4 leukemia 89.5% | RPMI-8226 leukemia 101% | OVCAR-8 ovarian 105% | OVCAR-5 ovarian 98.8% | SK-OV-3 ovarian 110% | OVCAR-3 ovarian 104% | HS 578T breast 86.3% | NCI/ADR-RES ovarian 94%

C1CCc2onc(-c3noc4c3CCCCC4)c2CC1
inactive: SK-MEL-2 melanoma 120% | EKVX NSCLC 106% | SN12C renal 95.6% | UO-31 renal 91.1% | TK-10 renal 108% | ACHN renal 113% | CAKI-1 renal 95.6% | CCRF-CEM leukemia 99.3% | MOLT-4 leukemia 102% | SR leukemia 92.4% | RPMI-8226 leukemia 111% | OVCAR-8 ovarian 109% | OVCAR-5 ovarian 103% | OVCAR-4 ovarian 109% | SK-OV-3 ovarian 106% | IGROV1 ovarian 115% | OVCAR-3 ovarian 127% | HS 578T breast 115% | NCI/ADR-RES ovarian 115%

CCc1ccccc1C(=O)N(CC)CC
inactive: SK-MEL-2 melanoma 123% | EKVX NSCLC 96.6% | SN12C renal 105% | UO-31 renal 91.1% | TK-10 renal 106% | ACHN renal 104% | CAKI-1 renal 99.7% | CCRF-CEM leukemia 97.5% | MOLT-4 leukemia 96.4% | SR leukemia 96.3% | RPMI-8226 leukemia 103% | OVCAR-8 ovarian 105% | OVCAR-5 ovarian 99.4% | OVCAR-4 ovarian 108% | SK-OV-3 ovarian 118% | IGROV1 ovarian 103% | OVCAR-3 ovarian 110% | HS 578T breast 110% | NCI/ADR-RES ovarian 109%

COC(=O)c1ccccc1C(=O)c1c(C)cc(C)cc1C
inactive: SK-MEL-2 melanoma 94% | EKVX NSCLC 109% | SN12C renal 99.9% | UO-31 renal 92.9% | TK-10 renal 88.3% | ACHN renal 101% | CAKI-1 renal 96.4% | CCRF-CEM leukemia 99.2% | MOLT-4 leukemia 87.9% | SR leukemia 79.6% | RPMI-8226 leukemia 93.5% | OVCAR-8 ovarian 101% | OVCAR-5 ovarian 101% | OVCAR-4 ovarian 99.9% | SK-OV-3 ovarian 102% | IGROV1 ovarian 98.5% | OVCAR-3 ovarian 103% | HS 578T breast 100% | NCI/ADR-RES ovarian 102%

C=CCOc1ccc(Cl)cc1Cl
inactive: SK-MEL-2 melanoma 119% | EKVX NSCLC 103% | SN12C renal 105% | UO-31 renal 93.5% | TK-10 renal 113% | ACHN renal 102% | CAKI-1 renal 98% | MOLT-4 leukemia 52% | RPMI-8226 leukemia 113% | OVCAR-8 ovarian 119% | OVCAR-4 ovarian 106% | SK-OV-3 ovarian 118% | IGROV1 ovarian 116% | OVCAR-3 ovarian 111% | HS 578T breast 113% | NCI/ADR-RES ovarian 109%
